# Hits are enriched below; roughly 5.8% of the tested compounds scored in any of these assays.
# ALOX12 inh: blocks human arachidonate 12S-lipoxygenase; P18054; purified 12hLO, xylenol orange hydroperoxide absorbance; Potency, µM (titrated, usually from 108 µM), without a hit: at the top dose activity change, negative = inhibition, actives largely listed as inhibitors; 580,000 tested, 1.1% active; further: on the % scale 0 is the no-effect control and ±100 the full control effect
# Target sequence (P18054 whole entry, looked up): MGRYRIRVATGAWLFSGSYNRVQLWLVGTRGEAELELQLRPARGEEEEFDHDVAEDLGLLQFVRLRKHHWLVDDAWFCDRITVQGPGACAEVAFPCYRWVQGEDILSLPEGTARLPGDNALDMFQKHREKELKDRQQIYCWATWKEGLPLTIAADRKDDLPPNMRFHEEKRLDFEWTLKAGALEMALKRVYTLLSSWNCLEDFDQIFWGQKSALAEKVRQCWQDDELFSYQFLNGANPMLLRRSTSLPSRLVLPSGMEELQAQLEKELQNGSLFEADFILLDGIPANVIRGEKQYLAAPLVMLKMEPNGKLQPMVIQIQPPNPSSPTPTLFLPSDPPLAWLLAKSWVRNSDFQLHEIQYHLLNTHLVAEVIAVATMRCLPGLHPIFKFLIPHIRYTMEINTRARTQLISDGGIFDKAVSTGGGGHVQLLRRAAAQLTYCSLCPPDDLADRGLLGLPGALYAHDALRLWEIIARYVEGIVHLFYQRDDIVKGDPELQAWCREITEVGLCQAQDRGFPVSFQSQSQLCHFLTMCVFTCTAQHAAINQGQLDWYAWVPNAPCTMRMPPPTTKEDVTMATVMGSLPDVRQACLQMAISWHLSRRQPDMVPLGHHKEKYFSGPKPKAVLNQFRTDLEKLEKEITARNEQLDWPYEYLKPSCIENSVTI
#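 Purified human 12hLO at 150 nM in 25 mM Hepes, 0.01% Triton X-100, pH 7.0, preincubated 15 min at room temperature with compound. Reaction started with 40 uM arachidonic acid, 30 min at room temperature. Hydroperoxide measured by Fe-xylenol orange, 573/405 nm absorbance ratio.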
# KB-V1 MDR tox: KB-V1 MDR subline cytotoxicity. KB-V1 MDR cells viability, CellTiter-Glo, 72 h. Potency, µM (highest dose often 46.1 µM), most hits filed as cytotoxic. 400,000 tested, 3.4% active. AID 1347076; further: on the % scale 0 is the no-effect control and ±100 the full control effect; nearly all actives have a fitted effect of over 60% in size
#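 Cells of the MDR subline KB-V1 are plated, dosed with compound at multiple concentrations, and incubated 72 h at 37 degrees C; CellTiter-Glo is then added and luminescence read after 10 min.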
# PINK1 modulator: PINK1 expression modulation; PINK1 immunofluorescence, high-content cytometry, 24 h; Potency, µM (titrated, usually from 76.6 µM), for the others: at the top dose activation (PINK1 increase), actives largely listed as activators; 410,000 tested, 0.2% active; AID 624263; active means well fitted activation curve with a large enough effect; inconclusive means small, poorly fitted or top-dose-only effect; cell line not stated here; further: % of control where 0% means no effect; nearly all actives have a fitted effect of over 65% in size
#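 Readout is PINK1 immunofluorescence, quantified alongside mitochondrial, cell and nuclear markers by laser-scanning microplate cytometry. Cells from a stable line were exposed to compound titrations (5 concentrations) for 24 hours, with CCCP controls.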
# MCF10A rereplic: inducers of DNA re-replication in MCF 10A breast cells. MCF 10A DNA re-replication, Hoechst nuclear intensity, 48 h. Potency, µM (top dose mostly 46.1 µM), for inactives: at the highest dose activity, positive = re-replication, usual class: activators. 350,000 tested, 2.9% active. AID 624296; further: % of control where 0% means no effect; nearly all actives have a fitted effect of over 50% in size
# KB-3-1 tox: KB-3-1 parental cell cytotoxicity; Potency, µM (highest dose often 46.1 µM), usual class: cytotoxic; KB-3-1 viability, CellTiter-Glo ATP luminescence, 72 h; 400,000 tested, 1.4% active; further: on the % scale 0 is the no-effect control and ±100 the full control effect; nearly all actives have a fitted effect of over 60% in size
#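 KB-3-1 cells, DMEM (no phenol red) + 10% FBS; compound by pin transfer, 72 h, 37 °C. Readout: CellTiter-Glo luminescence after 10 min. Data normalized, curve-fitted.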
# SW480 rereplic: inducers of DNA re-replication in SW480 colon cancer cells. SW480 DNA re-replication, Hoechst DNA content imaging, 48 h. 340,000 tested, 1.8% active. Potency, µM (highest dose often 46.1 µM), without a hit: at the top dose re-replication activation, actives largely listed as activators; further: % of control where 0% means no effect; nearly all actives have a fitted effect of over 55% in size
#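 250 cells/well; 23 nL cpd via pin tool; 48 hr, 37 C, 5% CO2; Hoechst 40 min; imager read of total nuclear intensity, ex 405/em 500-530 nm.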
# Active calls of the source: *; i = inactive; u = inconclusive; x = not tested or not shown; [ ] = dose if it differs, or a comment. Unless noted, the call rests on the fitted dose curve; in most records, active means well fitted curve in the direction sought with a large enough effect; inconclusive means small, poorly fitted or top-dose-only effect, or another doubt; inactive means no such curve, though single readings can be large; an effect the other way counts as inactive or inconclusive. Potency means the concentration at half of the fitted maximal effect.
SMILES,ALOX12 inh,KB-V1 MDR tox,PINK1 modulator,MCF10A rereplic,KB-3-1 tox,SW480 rereplic
CCc1cc2c(NCc3ccco3)ncnc2s1,u,21µM*,2%,2%,12µM*,6%
CC(C)C[C@H](NC(=O)c1nc[nH]c1C(=O)NCCCCCNC(=O)OC(C)(C)C)C(=O)OC(C)(C)C,-3%,u,22%,14%,u,u
CCOC(=O)c1ccc(NC(=O)CSc2nccn2Cc2ccccc2OC)cc1,10%,x,x,x,x,x
O=C1C(NS(=O)(=O)c2cccs2)=C(N2CCN(Cc3ccccc3)CC2)C(=O)c2ccccc21,-15%,23µM*,-1%,13%,i,-12%
CC(/C=N/NC(=O)Cc1cccn1C)=C\c1ccccc1,0%,16µM*,-2%,3%,i,-2%
Cc1nc(-c2cnccn2)n(CC(=O)Nc2cccc(Cl)c2)c(=O)c1C,36%,x,x,x,x,x
COc1c2ccccc2nc2ccccc12,u,i,1%,u,i,23µM*
COc1ccc(C2N(C(=O)CN3CCOCC3)CCCN2S(=O)(=O)c2ccc(C)cc2)cc1 (stereo unspecified),-10%,x,x,x,x,x
O=C(O)CCn1cc(C(C(=O)O)N2CCN(Cc3ccncc3)CC2)c2ccc(F)cc21 (stereo unspecified),-25%,x,x,x,x,x
O=C(Nc1ccc2[nH]c(=O)[nH]c2c1)c1nn(-c2ccccc2Cl)c2c1CCCC2,-3%,x,x,x,x,x
S=C1NC[C@H](Cc2ccccc2)N1CC1CCN(CCCC2CCCC2)CC1,-18%,i,5%,u,i,u
COc1ccccc1/C=C/C(=O)c1cc(F)ccc1OC(=O)c1ccccc1,-14%,x,x,x,x,x
CC(=O)Nc1ccc(S(=O)(=O)Oc2ccc(N3C(=O)C4CCCCC4C3=O)cc2)cc1 (stereo unspecified),0%,18µM*,-3%,9%,u,-16%
CCN1CCN(CCNC(=O)c2ccc(/C=C3\Sc4ccccc4N(Cc4ccccc4F)C3=O)cc2)CC1,u,u,-1%,13µM*,i,18µM*
COc1cc(C2CC(=O)N(c3ccc(C)cc3)C(=O)C2)cc(OC)c1OC,0%,4.6µM*,5%,6.5µM*,4.6µM*,3.7µM*
CN(C)CC(O)COc1cccc(OCC(O)CN(C)C)c1 (stereo unspecified),0%,i,0%,-1%,i,-3%
CC(C)(C)c1ccc(NC(=S)NCc2cccs2)cc1,32µM*,i,0%,u,i,-2%[9.22 µM]
O=[N+]([O-])c1ccc(/C=C/c2nc3ccc([N+](=O)[O-])cc3[nH]2)cc1,-7%,3.7µM*,u,-1%,i,-4%
CCc1ccccc1NC(=O)C(CC)Sc1nc2cc3c(cc2c(=O)n1Cc1ccco1)OCO3 (stereo unspecified),-4%,3.7µM*,u,6.5µM*,u,15µM*
CC(=O)Nc1ccc(NC(=O)C(C)OC(=O)/C(C#N)=C/c2ccc(N(C)C)cc2)cc1 (stereo unspecified),-29%,i,-1%,12%,i,-6%
CC(C)CCNC(=O)c1cc(-c2cccnc2)nc2ccc(S(=O)(=O)N3CCC(C)CC3)cc12,-17%,x,0%,x,x,x
COc1cc(C(=O)OCC#N)ccc1OCc1c(C)noc1C,14%,u,8%,4.1µM*,u,10µM*
Cc1cc(NC(=O)NC(=O)c2ccccc2NC(=O)CN(C)C)ccc1Oc1ncc(Br)cn1,-13%,2.1µM*,21%,15µM*,2.9µM*,6.5µM*
Fc1ccc(-c2cn(-c3ccccc3)c3[n+]2CCS3)cc1,40%,i,1%,4%,u,-5%
Cc1cccc(/C=C/C(=O)c2ccc(NC3=NCCCS3)cc2)c1,-17%,u,-1%,u,u,9.2µM*
SMILES,ALOX12 inh,KB-V1 MDR tox,PINK1 modulator,MCF10A rereplic,KB-3-1 tox,SW480 rereplic
CCO/C=N/Nc1nc(C(F)(F)F)nc2c1cnn2Cc1ccccc1,2%,i,u,18µM*,i,u
O=C(Nn1c(SCc2cccc([N+](=O)[O-])c2)nc2ccccc2c1=O)c1ccccc1,-18%,u,-3%,-1%,i,3%
Cc1cc(C(=O)NC(C)CCc2ccccc2)c2cccc(C)c2n1 (stereo unspecified),26%,x,x,x,x,x
CC(=O)Nc1ccc(S(=O)(=O)NCCc2ccc(F)cc2)cc1,17%,23µM*,-1%[38.3 µM],20%,i,-5%
COc1ccc(C2=NN(C(C)=O)C(c3ccc4nccnc4c3)C2)cc1OC (stereo unspecified),-26%,x,x,x,x,x
O=C(c1cccs1)N(CC1CCCO1)c1nc(-c2ccccc2)cs1 (stereo unspecified),0%,i,3%,18%,i,8%
CN(C)CCCn1cnc2c(c1=N)C(c1ccccc1)c1ccc3ccccc3c1O2 (stereo unspecified),u,i,-1%,18µM*,i,5%
COc1ccc(N=C2SC(CC(=O)Nc3ccc(OC)cc3OC)C(=O)N2C)cc1 (stereo unspecified),-8%,18µM*,-1%[38.3 µM],12%,i,0%
COc1cccc(N2CCN(C(=O)CC(C)(C)CC3=NS(=O)(=O)c4ccccc4N3)CC2)c1,9%,i,0%,u,i,-4%
Cc1cc(C)c2c(=O)cc(C(=O)Nc3ccc(Cl)cc3)oc2c1,18%,x,x,x,x,x
Cc1ccc(C)c(C(=O)NC2C3CC4CC(C3)CC2C4)c1 (stereo unspecified),-9%,x,x,x,x,x
Clc1ccc(-n2ncc3c(NCc4ccco4)ncnc32)cc1,u,u,x,u,5µM*,u
Nc1c(Cl)ncnc1N/N=C/c1ccnc2ccccc12,-23%,u,5%,14%,i,17%
Cc1cccc2cc(CN(CC3CCCO3)C(=S)NCc3ccco3)c(=O)[nH]c12 (stereo unspecified),-1%,4.1µM*,6%,7%,i,u
COc1ccc(CCNC(=O)CSc2ccc(NC(C)=O)cc2)cc1OC,-9%,i,-1%,-17%,i,-13%
Cc1cc(C)c(OCC(=O)Nc2nc(-c3ccccn3)cs2)c(C)c1,-6%,6.5µM*,6%,-16%,u,21%
O=C(CCC1CCCCC1)N1CCN(Cc2ccc3c(c2)OCO3)CC1,-35%,23µM*,-3%,9%,u,-1%
O=C(Nc1ccccc1)c1ccc(S(=O)(=O)N2CCCC2)cc1,26%,i,-3%[38.3 µM],-2%,i,-6%
CCNC(=S)Nc1ccc(N(c2ccccc2)C(C)C)cc1,4%,13µM*,5%[38.3 µM],u,21µM*,9%
Cn1c(=O)c2c(nc(-c3ccccc3)n2C)n(Cc2ccccc2)c1=O,3%,15µM*,7%,5%,i,-3%
O=C(O)/C=C/c1cn(-c2ccccc2)nc1-c1ccc(-c2ccc([N+](=O)[O-])cc2)o1,-24%,i,0%,3.3µM*,i,u
Cc1ccc(-c2noc(-c3cc4cc(Cl)ccc4oc3=O)n2)cc1,-16%,x,x,x,x,x
Clc1nssc1=Nc1ccc(Br)cc1,4µM*,u,u,u,i,u
CC(C)c1ccc(NC(=O)CSc2nnc(-c3ccccn3)n2C)cc1,-4%,5.2µM*,1%,-2%,i,-13%
Cc1nc(NC(=O)/C=C/c2ccccc2)sc1C(=O)Nc1ccccc1Cl,-2%,i,-1%,4%,i,16%
CCc1ccccc1NC(=O)CCc1nc(-c2ccc(C)cc2)no1,88%,i,15%,10%,i,-3%
S=C(Nc1ccccc1Cl)N1CCN(c2ccccn2)CC1,1%,i,-1%,2%,i,-5%

# Source: PubChem BioAssay
